Test results as given in PubChem BioAssay (EPA / NIEHS).
Results filed as inconclusive are left out. The source made the active and inactive calls. Rule for the calls, unless noted: active = hit-call score of the fitted dose curve at least 0.9, where 1 is the maximum; inactive = score below 0.9.

Tests used:
[1] = STM_H9_OrnCyssISnorm_ratio: Stemina devTOX quickPredict H9 human embryonic stem cell (hESC)-based Assay for Ornithine (ORN):Cystine (CYSS) Ratio (AID 2283714; active = hit-call score of the fitted dose curve at least 0.9, where 1 is the maximum)
Summary of the method: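 Undifferentiated H9 hESCs exposed 72 h, media and compound replaced every 24 h; final 24-h conditioned media deproteinized and analysed by UPLC-HRMS against C13 spike-ins. Value is the internal-standard-normalized ORN/CYSS ratio versus 0.1% DMSO.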

[2] = Tanguay_ZF_120hpf_ActivityScore_legacy: (Legacy) Oregon State University Tanguay Lab 120 Hour Post-fertilization zebrafish Assay Score for Activity (AID 2283742; active = hit-call score of the fitted dose curve at least 0.9, where 1 is the maximum)
Summary of the method: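 Dechorionated Tropical 5D embryos, one per well from 6 hpf, statically exposed to 120 hpf at 28 °C in 0.64% DMSO. Mortality and malformations scored binary by brightfield microscopy; activity score combines 18 endpoints, fitted positively versus DMSO.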

[3] = STM_H9_NormalizedViability: Cytotoxicity Assessment at 120 hours in the Stemina devTOX quickPredict H9 human embryonic stem cell (hESC)-based Assay (AID 2283784; active = hit-call score of the fitted dose curve at least 0.9, where 1 is the maximum)
Summary of the method: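 Chemicals are tested blinded on H9 human embryonic stem cells in the pluripotent state, with medium exchanged daily. After background correction, fluorescence from CellTiter-Fluor is scaled against 0.1% DMSO wells, and decreases are scored.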

[4] = CCTE_Shafer_MEA_acute_firing_rate_mean: CCTE's Neural Acute Assay for Mean Firing Rate, Shafer Lab (AID 2284009);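 note: analyzed for loss of signal so actives lower firing rate relative to DMSO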
Summary of the method: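 Rat primary cortical neurons on 48-well MEA plates, dosed at 0.03-40 uM on DIV 13 or 15; 40 min spontaneous activity recorded at 37 C before and after compound. Spike rate per electrode averaged per well, expressed as percent change from baseline.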

[5] = CCTE_Harrill_HTTr_Viability_MCF7: CCTE's 6-hour Cell Viability Assessment for the High-Throughput Transcriptomics (HTTr) Platform, in MCF-7 cells cultured in DMEM + 10% fetal bovine serum, Harrill Lab (AID 2284010)
Summary of the method: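 Viability measured through PI dye exclusion by high-content imaging at 6 h post-dosing.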

[6] = CCTE_Harrill_HTTr_Apoptosis_MCF7: CCTE's 6-hour Apoptosis Assessment for the High-Throughput Transcriptomics (HTTr) Platform, in MCF-7 cells cultured in DMEM + 10% fetal bovine serum, Harrill Lab (AID 2284011)
Summary of the method: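 MCF-7 (DMEM + 10% FBS), 384-well; 8-pt dilution series, 6 h chemical exposure; caspase-3/7 activation via CellEvent Caspase 3/7 Green, HCI; bidirectional fit vs DMSO.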

[7] = CCTE_Shafer_MEA_acute_burst_number: CCTE's Neural Acute Assay for Single-Electrode Bursts, Shafer Lab (AID 2284013)
Summary of the method: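 Primary rat cortical neurons on 16-electrode MEA wells, treated on DIV 13 or 15 with compound at 0.03-40 uM. Single-electrode burst count from 40-min recordings at 37 C before and after exposure; percent change from baseline per well, DMSO negative control.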

[8] = CCTE_Shafer_MEA_acute_burst_duration_mean: CCTE's Neural Acute Assay for Mean Burst Duration, Shafer Lab (AID 2284014);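 note: hits are decreases in mean burst duration relative to DMSO controls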
Summary of the method: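 Rat primary cortical neurons on 48-well MEA, treated at DIV 13 or 15 with 0.03-40 uM in at least 3 wells. Value is percent change in mean burst duration, comparing 40 min recordings at 37 C before and during exposure.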

[9] = CCTE_Shafer_MEA_acute_interburst_interval_mean: CCTE's Neural Acute Assay for Mean Interburst Interval, Shafer Lab (AID 2284016);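 note: percent change of mean interburst interval versus each well's own pre-dose baseline; curves fitted for decrease in interburst interval relative to DMSO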
Summary of the method: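 Rat primary cortical neurons on 48-well MEAs at DIV 13 or 15 were exposed acutely to 0.03-40 uM. Spikes detected at 8x rms noise, 37 C. Mean interburst interval from 40 min recordings expressed as percent change from 40 min pre-treatment baseline.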

[10] = CCTE_Shafer_MEA_acute_burst_percentage_mean: CCTE's Neural Acute Assay for Percentage of Spikes in a Burst, Shafer Lab (AID 2284017)
Summary of the method: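 Primary rat cortical neurons on 48-well MEA plates, treated on DIV 13 or 15 at 0.03-40 uM. Spikes detected at 8x rms noise at 37C; percent change from 40-min baseline to 40-min post-dose recording, fitted versus DMSO.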

[11] = CCTE_Shafer_MEA_acute_burst_percentage_std: CCTE's Neural Acute Assay for Standard Deviation of Burst Percentage, Shafer Lab (AID 2284018);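 note: fitted in the negative direction so actives lower burst percentage SD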
Summary of the method: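 Rat primary cortical neurons on 48-well MEAs, DIV 13 or 15, 37 C. 40-min baseline then 40-min recording with compound (0.03-40 uM); well-level SD of per-electrode burst spike percentage, expressed as percent change from baseline.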

[12] = CCTE_Shafer_MEA_acute_per_network_burst_spike_number_mean: CCTE's Neural Acute Assay for Average Number of Spikes in a Network Burst, Shafer Lab (AID 2284019)
Summary of the method: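 Rat primary cortical neurons on 48-well MEA at DIV 13 or 15, 37 C; compounds 0.03-40 uM, at least three wells each. 40-min baseline then 40-min exposure recording; percent change in mean spikes per network burst.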

[13] = CCTE_Shafer_MEA_acute_per_network_burst_spike_number_std: CCTE's Neural Acute Assay for Standard Deviation of Number of Spikes in a Network Burst, Shafer Lab (AID 2284020);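 note: fitted for decrease in spike-number SD versus DMSO so actives lower it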
Summary of the method: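 Rat primary cortical neurons on 48-well MEA (16 electrodes/well), treated DIV 13 or 15 at 0.03-40 uM, ≥3 wells per compound. 40 min recordings at 37 C before and after dosing; value is percent change in network-burst spike-number SD, negative direction vs DMSO.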

[14] = CCTE_Shafer_MEA_acute_network_burst_percentage: CCTE's Neural Acute Assay for Percentage of Network Bursts, Shafer Lab (AID 2284022);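 note: curves fitted for loss so actives lower network burst percentage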
Summary of the method: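 Readout is the fraction of spikes falling in network bursts, expressed as per-well percent change from a 40-min pre-exposure baseline. Primary rat cortical neurons on MEA were exposed to 0.03-40 uM compound on DIV 13 or 15 and recorded for 40 min at 37 C.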

[15] = CCTE_Shafer_MEA_acute_cross_correlation_area: CCTE's Neural Acute Assay for Area of Cross Correlation, Shafer Lab (AID 2284024);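 note: area under pooled inter-electrode spike cross-correlation near zero lag as percent change from own baseline; curves fitted for loss of cross-correlation area so actives lower synchrony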
Summary of the method: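 Plates equilibrated 20 min at 37 C, then 40 min baseline was recorded, compound was added (0.03-40 uM), and a further 40 min was recorded. Wells needed ≥10 active electrodes (≥5 spikes/min) on exposure day.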

[16] = CCTE_Shafer_MEA_acute_cross_correlation_HWHM: CCTE's Neural Acute Assay for Cross Correlation at Half Width at Half Maximum, Shafer Lab (AID 2284026);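 note: spontaneous network firing of rat primary cortical neurons on multiwell microelectrode arrays; percent change per well from pre-dose baseline in spike cross-correlogram half width; hits are a decrease in cross-correlogram half width relative to DMSO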
Summary of the method: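 Rat cortical neuron cultures on microelectrode arrays were equilibrated 20 min at 37 C, recorded 40 min at baseline, then 40 min after compound addition (0.03-40 uM, ≥3 wells). Spikes were detected at 8x rms noise after 300-5000 Hz band-pass filtering.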

[17] = CCTE_Shafer_MEA_acute_synchrony_index: CCTE's Neural Acute Assay for Synchrony, Shafer Lab (AID 2284027);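 note: network synchrony index of spontaneous spiking in primary rat cortical neurons on MEAs; fitted for loss of signal so actives lower synchrony relative to DMSO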
Summary of the method: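 Spontaneous firing of mature rat cortical networks is captured extracellularly on microelectrode arrays at 37 C, with wells needing ≥10 active electrodes. Each compound (0.03-40 uM) is judged by the change in synchrony index from baseline over 40 min.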

[18] = CCTE_Shafer_MEA_acute_AB: CCTE's Alamar Blue Assay for Cytotoxicity in the Neural Acute Assay, Shafer Lab (AID 2284069; active = hit-call score of the fitted dose curve at least 0.9, where 1 is the maximum;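 note: active compounds lower the viability signal compared with DMSO wells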)
Summary of the method: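 Primary rat cortical neurons on MEA plates, exposed acutely after baseline recording on day 13 or 15 post-plating. Viability by CellTiter Blue resazurin reduction (1:6 reagent dilution), fluorescence 544/590 nm; loss of signal versus DMSO.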

IYD (gene 389434) = test: CCTE_GLTED_hIYD: CCTE's human Iodotyrosine Deiodinase (xIYD) Inhibition Assay, Great Lakes Toxicology and Ecology Division (GLTED) Lab (AID 2284317; active = hit-call score of the fitted dose curve at least 0.9, where 1 is the maximum;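 note: cell-free human IYD enzyme made in baculovirus insect cells; iodide freed from monoiodotyrosine measured by cerium arsenite color change at 420 nm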)
Summary of the method: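 First, recombinant human IYD (baculovirus-insect cells), MIT and chemical incubated 3 h. Next, iodide isolated on Dowex. Finally, Sandell-Kolthoff rate read at 420 nm, with platewise normalization to MNT and solvent controls.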

Measured: AC50

c1cc[n+]2c(c1)-c1cccc[n+]1CC2
active: [1] 2.36 µM | [3] 7.82 µM | IYD (gene 389434) 11.4 µM
inactive: all other assays above
